Bioassay records as filed in PubChem BioAssay.
Coupling enz: qHTS Assay for Inhibitors of Fructose-1,6-bisphosphate Aldolase from Giardia Lamblia: Coupling assay counterscreen; coupling enzyme system counterscreen, AmpLite Red fluorescence; 290,000 compounds, 0.67% hits; activity change, negative = inhibition, % at 58.2 µM, hits read low; in the data active = activity change below about -30%
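Counterscreen of the coupled detection system alone, without aldolase: glyceraldehyde-3-phosphate coupling enzymes plus AmpLite Red readout. Compounds at 57.5 uM final, 10 min RT preincubation, 20 min RT reaction, fluorescence 525/598 nm.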
Tau fluor cs: Counterscreen qHTS for Inhibitors of Tau Fibril Formation, Fluorescence Polarization | 280,000 compounds, 0.93% hits | tau K18 P301L Alexa594 fluorescence, heparin fibrillization | Potency, µM (series often up to 57.7 µM), for the others: top-dose activity change, negative = decrease; note: potency is the fitted concentration of half-maximal effect; nearly all actives have a fitted effect of over 55% in size
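Human K18 P301L tau (15 uM unlabeled plus 0.24 uM Alexa 594-labeled, final) in 100 mM sodium acetate pH 7 was mixed with compound and 20 uM heparin and incubated 6 hr at 37 C.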
Tau fibril FP: qHTS for Inhibitors of Tau Fibril Formation, Fluorescence Polarization; Microtubule-associated protein tau (Homo sapiens), P10636; K18 P301L tau heparin fibrillization, Alexa594 FP, 6 h; Potency, µM (series often up to 57.7 µM), inactives show at the top dose activity, negative = inhibition, actives largely listed as inhibitors; 280,000 compounds, 0.39% hits; AID 1468, 2008; note: potency is the fitted concentration of half-maximal effect; nearly all actives have a fitted effect of over 55% in size
Target sequence (P10636 561-689 P618L limits assumed): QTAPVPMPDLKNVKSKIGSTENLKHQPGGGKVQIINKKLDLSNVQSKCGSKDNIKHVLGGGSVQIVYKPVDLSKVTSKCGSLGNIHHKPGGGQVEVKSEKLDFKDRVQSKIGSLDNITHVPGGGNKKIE
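Steps: dispense K18 P301L tau (15 uM plus 0.24 uM Alexa 594 tracer, final) in pH 7 sodium acetate; add compound; add heparin (20 uM final); incubate 6 hr, 37 C; add ThT (30 uM final); after 1 hr ambient, read FP.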
Tau ThT inhib: qHTS for Inhibitors of Tau Fibril Formation, Thioflavin T Binding; recombinant tau K18 P301L (four-repeat tau fragment), heparin-induced fibrillization, ThT fluorescence; Microtubule-associated protein tau (Homo sapiens), P10636; Potency, µM (doses to about 57.4 µM), for inactives: top-dose activity, negative = inhibition, usual class: inhibitors; 270,000 compounds, 2.1% hits; note: potency is the fitted concentration of half-maximal effect; nearly all actives have a fitted effect of over 55% in size
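Aggregation was driven by heparin (20 uM final) acting on recombinant tau […] bearing P301L in 100 mM sodium acetate pH 7; fibrils were detected with Thioflavin T.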
Sfp inh: qHTS Assay for Inhibitors of Bacillus subtilis Sfp phosphopantetheinyl transferase (PPTase) | 4'-phosphopantetheinyl transferase ffp (Bacillus subtilis), Q9F4F7 | Biochemical Sfp PPTase activity, qHTS | Potency, µM, without a hit: largest response in the series, negative = inhibition, hits mostly inhibitors | 310,000 compounds, 3.5% hits;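 note: the enzyme is Sfp with the accession as filed and its product quenches rhodamine fluorescence; potency is the fitted concentration of half-maximal effect; 0% = enzyme reaction without inhibitor and -100% = no enzyme wells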
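Step 1, compound plus 15 nM Sfp-PPTase, 15 min, room temperature. Step 2, add rhodamine-CoA (5 uM) and BHQ-2-YbbR (12.5 uM). Step 3, read 525/598 nm fluorescence at 0 and 30 min.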
* hit, by the source's call; ? = inconclusive; nt = no result given; ! = not confirmed by another sample; [ ] = remark or other dose. Rows were chosen to be rich in hits. Some 5.2% of all compounds tested hit in one or more screens of this group. Unless noted, calls come from the whole dose curve; as a rule, active = well fitted curve in the direction sought with a large enough effect; inconclusive = small, poorly fitted or top-dose-only effect, or another doubt; inactive = no such curve, though single readings can be large; an effect the other way counts as inactive or inconclusive. Unless noted, % is set by controls: 0 for no effect and ±100 for the full control effect.

SMILES	Coupling enz	Tau fluor cs	Tau fibril FP	Tau ThT inhib	Sfp inh
CCCC(=O)N1CCN(c2ccc(NC(=O)c3ccc([N+](=O)[O-])o3)cc2)CC1	-4	-17%	-1%	4µM*	15%
O=C(NC1CCCCCC1)C1CCN(C(=O)N2CCOc3ccccc32)CC1	nt	7.1µM*[quencher]	?	11%	nt
COc1ccc(CNCc2c(C(=O)O)c(C)n(Cc3ccccc3C)c2C)c(OC)c1	nt	-6%	6%	-10%	nt
CCn1nc(C)c(CCN(C)C(=O)Nc2cc(C)cc(C)c2)c1C	nt	5%	0%	4%	nt
NC(=S)c1ccc[n+]([C@@H]2O[C@@H](COP(=O)([O-])OP(=O)(O)OC[C@H]3O[C@@H](n4cnc5c(N)ncnc54)[C@H](OP(=O)(O)O)[C@H]3O)C(O)C2O)c1 (stereo partly drawn)	nt	1%	1%	8%	nt
CCOC(=O)c1ccc(N=c2ssnc2Cl)cc1	2	-18%	?	28µM*	-103%
CCCS(=O)(=O)c1nc(S(=O)(=O)c2ccc(C)cc2)c(N2CCOCC2)s1	1	nt	nt	nt	14%
COc1ccc(OC)c(NC(=O)CCCOc2cc(=O)n(C)c3ccccc23)c1	nt	-9%	-1%	-6%	nt
CCCCCCCCCCOC(=O)Cn1c(COc2ccccc2OC)[n+](C)c2ccccc21	1	nt	nt	nt	45µM*
CC(=O)N1CCN(c2ccc(NCc3cccs3)cc2)CC1	-11	-30%	?	28µM*	22µM*
COc1ccc(N2C(=O)CCSC23C(=O)N(Cc2ccc(F)cc2)c2ccccc23)cc1Cl (stereo not drawn)	nt	-16%	-18%	?	nt
O=C(CNc1cccc2ccccc12)N/N=C/c1ccc(OC(=O)/C=C/c2ccco2)cc1	-4	?	2%	?	-1%
CCOc1ccc(C(=O)Nc2ccc(N3CCCC3)cc2)cc1	-2	?	6%	8.9µM*	?
C=CCOC(=O)C(=O)/C=C/c1coc2ccccc2c1=O	-5	11%	?	-15%	45µM*
COc1ccc(NC(=O)c2ccc(Cn3cc(Cl)cn3)cc2)cc1	-4	20%[2.34 µM]	6%	2%	-16%
O=C(Nc1nnc(C2CC2)s1)C1Cc2ccccc2CN1C(=O)c1ccco1 (stereo not drawn)	-4	-14%	-14%	?	40µM*
COc1cccc(C(=O)NC(=S)Nc2ccc3c4c(cccc24)CC3)c1	-1	?	-3%	?	-12%
CCC(Nc1ccc(-c2nc(-c3ccco3)no2)cc1[N+](=O)[O-])c1ccccc1 (stereo not drawn)	nt	-28%	1%	-16%	nt
Cc1cccc(-c2nsc(SCC(=O)Nc3ccc4c(c3)OCO4)n2)c1	2	?	-6%	?	-24%
Cc1cc(C(=O)O)ccc1-c1ccc(/C=C2\SC(=O)N(CC(=O)Nc3ccc4c(c3)OCO4)C2=O)o1	nt	nt	nt	nt	50µM*
Cc1ccc(-c2ccc(/C=C3\SC(N4CCOCC4)=NC3=O)o2)cc1	-5	?	-5%	13µM*	40µM*
O=C1c2cccc3cccc(c23)C(=O)N1OS(=O)(=O)c1ccccc1	-3	?	?	-23%	-9%
Cc1cccc(NC(=S)N/N=C/C(C)c2ccccc2)c1C (stereo not drawn)	-1	-12%	-2%	?	79µM*
CCOC(=O)C1=C(C)N(c2ccc(C)c(C)c2)C(=O)/C1=C\c1ccco1	1	-26%	?	28µM*	?
CC(=O)N1CCc2cc(S(=O)(=O)CCC(=O)N3CCN(c4cccc(C)c4C)CC3)ccc21	nt	-18%	-5%	?	nt
SMILES	Coupling enz	Tau fluor cs	Tau fibril FP	Tau ThT inhib	Sfp inh
CCCCCOc1ccc(/C(C)=N/NC2=NCCN2)cc1	4	nt	nt	nt	-7%
COc1ccc(/C=C(\CC(=O)O)c2nc3ccccc3s2)cc1O	4	-17%	10%	?	-6%
CCOC(=O)c1ccc(NC(=O)CN2C(=O)CC(c3ccc(C)c(C)c3)=Nc3ccccc32)cc1	nt	?	?	-6%	nt
COc1ccc(Oc2nc(-c3ccccn3)ncc2OC)cc1	-7	-6%	3%	-9%	-18%
COC(=O)C(C)Sc1n[nH]c(=S)s1 (stereo not drawn)	4	-6%	-3%	-9%	50µM*
COCCOC(=O)C1=C(C)NC(C)=C(C(=O)OC/C=C/c2ccccc2)C1c1cccc([N+](=O)[O-])c1 (stereo not drawn)	-11	nt	nt	nt	11%
Cc1nc(NC(=O)c2ccccc2)sc1-c1csc(NCc2ccco2)n1	-3	?	4%	?	18µM*
O=C(NC(=S)Nc1ncccn1)c1ccc(F)cc1	3	nt	nt	nt	16µM*
O=S(=O)(Nc1ccc(-n2cccc2)cc1)c1ccc(Cl)c(Cl)c1	-1	?	14µM*	-9%	11%
COc1cccc(-c2nnc3n2N=C(c2c(OC)cccc2OC)CS3)c1	6	nt	nt	nt	-10%
Cc1ccc(Nc2nc(N)c([N+](=O)[O-])c(NCCO)n2)cc1C	-1	0%[0.0958 µM]	-8%[0.0958 µM]	nt	-3%
Cc1ccccc1-n1c(=O)cc(N2CCc3ccccc32)[nH]c1=O	-29	-4%	2%	-17%	56µM*
O=C(NCc1ccccc1)c1cc(-c2cccs2)on1	9	-6%	9%	-10%	22%
CCn1cc(/C=C(\NC(=O)c2ccc(OC)c(OC)c2)C(=O)NCCCn2ccnc2)c2ccccc21	nt	4%	4%	2%	nt
CCOC(=O)CSc1nsc(SCC(=O)OCC)c1C#N	7	-8%	8%	?	7%
Cc1ccc(N2C(=O)C(Cl)=C(N3CCN(C)CC3)C2=O)c(C)c1	4	?	25µM*	14µM*	9%
O=C1/C(=C/c2cccc([N+](=O)[O-])c2)CCc2ccccc21	4	?	-3%	25µM*	0%
O=C1N/C(=N/Nc2ccccc2)S/C1=C\c1ccccc1	1	1%	0%	?	25µM*
Cc1cc(C(=O)CSc2nncs2)c(C)n1-c1c(C)n(C)n(-c2ccccc2)c1=O	0	-1%	2%	-6%	-8%
S=c1[nH]nc(-c2cc3c(s2)-c2ccccc2CC3)o1	9	?	13%	13µM*	?
COc1ccc(Oc2ncc3nc(C)c(=O)n(-c4ccc(OC)cc4)c3n2)cc1	0	nt	nt	nt	12%
CCn1c(=O)c(-[n+]2ccccc2)c(O)c2ccccc21	-2	-3%	-8%	-13%	13µM*
CCCCC1=CC2=C(c3ccco3)C(=O)C(C)(OC(=O)c3ccc(OC)cc3)C(=O)C2=CN1Cc1ccco1 (stereo not drawn)	-9	-4%[11.6 µM]	0%[11.6 µM]	8.9µM*!	45µM*
